The record followed here is PubChem BioAssay AID1053117 (Broad Institute, 2014).

Entries with a potency or affinity are not part of this list. Active and inactive are the calls of the source.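 How the source made its calls: active means compounds lowering cell ATP signal with a fitted half-effect dose at most twice the top valid dose; inconclusive means flat curve with 30 to 70% signal loss, or bad fit; inactive means wrong direction, flat within 30%, or weaker than limit.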

The experiment in a line: viability loss in HEK293 kidney cells – cell-based, cherry-picks, set 5, cytotoxicity control, dose response (AID 1053117).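 Further: more negative means greater loss of ATP signal and more cytotoxicity.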 The conditions noted are these: HEK293T viability, CellTiter-Glo ATP luminescence, 72 h; series mostly up to 26 µM. For orientation: In ATP-based viability assays light output follows the ATP content of the culture.
`C[C@H]1CN([C@@H](C)CO)C(=O)c2cc(-c3ccccc3)cnc2O[C@@H]1CN(C)Cc1ccccc1`: the compound was called inactive.
For the compound `C[C@H](O)C#Cc1ccc2c(c1)O[C@H](CN(C)C)[C@H](C)CN([C@@H](C)CO)S2(=O)=O`, the result was inactive.
On to `O=C(NCc1ccccc1)c1ccc(-c2cn[nH]c2)c2ccoc12`, for which the call was inactive.
With `Cc1ccc(C(O)c2ncc(-c3cccc4ccccc34)[nH]2)cc1F` (centres undefined), the outcome was inactive.
As to `S=C(NCC1CCCO1)Nc1ccc(Cl)cc1Cl` (centres undefined), the outcome was inactive.
In the case of `O=C(Nc1ccccc1F)N1C[C@H]2[C@@H](c3ccccc31)[C@H](CO)N2C(=O)C1CC1`, the outcome was inactive.
Turning to `C[C@H](O)C#Cc1ccc2c(c1)O[C@@H](CN(C)C)[C@H](C)CN([C@@H](C)CO)S2(=O)=O`, the compound was classed as inactive.
Consider `CO[C@@H]1CN(C)C(=O)c2cc(NC(=O)Nc3ccc(Cl)c(Cl)c3)ccc2OC[C@H](C)NC[C@@H]1C`, for which the compound was called inactive.
Turning to `Cn1cc([N+](=O)[O-])c(C(=O)Nc2cc(Oc3ccccc3)cc([N+](=O)[O-])c2)n1`, the outcome was inactive.
`C[C@H](CO)N1C[C@H](C)[C@@H](CN(C)Cc2ccccc2)Oc2ncc(-c3ccccc3)cc2C1=O`: the result was inactive.
Turning to `Cc1ccc(NC(=O)COC(=O)c2cc(Cl)ccc2[N+](=O)[O-])c(C)c1`, the result was inactive.
As for `COc1cccc(CN2CCN(C(=O)c3ccc(-c4ccccc4)cc3)CC2)c1OC`, the entry is “inactive”; as for `CO[C@@H]1CN(C)C(=O)c2ccc(NC(=O)c3ccc(-c4ccccc4)cc3)cc2OC[C@@H](C)NC[C@@H]1C`, “inactive”.
Take `COCC(=O)Nc1ccc2c(c1)C(=O)N(C)[C@@H]1CC[C@H](CC(=O)NCc3ccccc3Cl)O[C@H]1CO2`: the outcome was inactive.
